Only some compounds are listed: those with a hit (about 19% of all), similar ones and a draw of the others.
SW480 rerep: A quantitative high throughput screen for small molecules that induce DNA re-replication in SW480 colon adenocarcinoma cells; SW480 DNA re-replication, Hoechst DNA content imaging, 48 h; Potency, µM (series often up to 46.1 µM), actives largely listed as activators; 340,000 compounds, 1.8% hits; AID 624297, 2012; note: nearly all actives have a fitted effect of over 55% in size
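First, 250 cells per well were seeded. Next, compound or vehicle (23 nL) was pinned in, plates sat 48 hr at 37 C. Finally Hoechst was added for 40 min before fluorescence scanning.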
TDP1 cell CPT: qHTS for Inhibitors of human tyrosyl-DNA phosphodiesterase 1 (TDP1): qHTS in cells in presence of CPT. chicken DT40 Tdp1-/-;hTDP1 cells + 20 nM CPT, ATP luminescence, 48 h. 420,000 compounds, 12% hits. AID 686979, 2013. Potency, µM (doses to about 46.2 µM), most hits filed as inhibitors; note: nearly all actives have a fitted effect of over 55% in size
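Chicken DT40 Tdp1-/- cells stably complemented with human TDP1 were seeded at 400 cells/well in medium containing 20 nM camptothecin, exposed to pin-transferred compounds, and grown at 37 °C for at least 48 hr. Viability was read as ATP luminescence.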
DT40 TDP1 no CPT: qHTS for Inhibitors of human tyrosyl-DNA phosphodiesterase 1 (TDP1): qHTS in cells in absence of CPT. DT40 Tdp1-/- hTDP1 cells, no CPT, ATP luminescence, 48 h. Potency, µM (series often up to 46.2 µM), usual class: inhibitors. 420,000 compounds, 15% hits. AID 686978, 2013; note: nearly all actives have a fitted effect of over 55% in size
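Growth of hTDP1-complemented DT40 Tdp1-knockout cells is measured by ATP luminescence after at least 48 hr compound exposure at 37 °C, with DMSO substituting for the 20 nM CPT used in the parallel screen.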
IL1B secr inh: qHTS for Inhibitors of Inflammasome Signaling: IL-1-beta AlphaLISA Primary Screen | 360,000 compounds, 4.7% hits | activity change, % at 57.5 µM | AID 743279, 2014 | THP-1 LPS/ATP IL-1B secretion, AlphaLISA, 16 h; stronger effect = lower value; in the data active = activity change below about -50%; inconclusive = mostly about -30% to -49%
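Secreted IL-1B measured by AlphaLISA bead assay after 16 h compound exposure of THP-1 cells; compounds (final up to 57.5 uM) added 1 h before LPS (250 ng/mL) and ATP (1.25 mM) stimulation; lower signal means less secretion.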
MCF10A rereplic: A quantitative high throughput screen for small molecules that induce DNA re-replication in MCF 10a normal breast cells | 350,000 compounds, 2.9% hits | MCF 10A DNA re-replication, Hoechst nuclear intensity, 48 h | Potency, µM (doses to about 46.1 µM), usual class: activators; note: nearly all actives have a fitted effect of over 50% in size
BCR signal inh: qHTS Assay to Find Inhibitors of Chronic Active B-Cell Receptor Signaling; 340,000 compounds, 0.05% hits; ABC-DLBCL IkBa-CBG/CBR reporter, luminescence ratio, 4 h; AID 493014, 2011; Potency, µM (highest dose often 46.1 µM), actives largely listed as inhibitors; active = well fitted inhibition curve with a large enough effect in the signal ratio, with a control signal flat, not every such curve was filed as active; inconclusive = small, poorly fitted or top-dose-only effect, or effect the other way, or a change in a side signal; the % refers to the signal ratio
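TMD8 ABC-DLBCL cells carrying doxycycline-inducible green luciferase fused to IkappaBalpha plus unfused red luciferase were exposed to compounds (up to 46 uM) for 4 hrs at 37C. Activity came from the overlap-corrected green/red luminescence ratio.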
Hits are given with their value; – = inactive; ? = inconclusive; · = not tested or not shown; [ ] = dose if it differs, or a comment. Unless noted, calls come from the whole dose curve; as a rule, active = well fitted curve in the direction sought with a large enough effect; inconclusive = small, poorly fitted or top-dose-only effect, or another doubt; inactive = no such curve, though single readings can be large; an effect the other way counts as inactive or inconclusive.

SMILES	SW480 rerep	TDP1 cell CPT	DT40 TDP1 no CPT	IL1B secr inh	MCF10A rereplic	BCR signal inh
CC1CCC(C(C)C)C(OC(=O)Cn2c(COc3ccccc3)[n+](C)c3ccccc32)C1 (configuration not stated)	–	0.58µM	1µM	-105	?	?
COc1ccccc1NCC(=O)c1ccc(Cl)cc1	–	–	?	?	?	?
O=S1(=O)OCCC(c2ccccc2)N1Cc1ccccc1 (configuration not stated)	–	?	–	–	–	–
CC[C@H](C)[C@@H]1NC(=O)CNC(=O)c2csc(n2)[C@H](C(C)(C)O)OC(=O)C(C)(C)[C@H](CCCC(C)(Cl)Cl)OC(=O)c2csc1n2	·	0.052µM	0.18µM	–	·	·
Cc1ccc(-c2cc(-c3ccccc3)cc(-c3ccccc3)[n+]2-c2ccc(C(=O)O)cc2)cc1	?	–	–	–	–	–
CC(=NCCN(C)C)c1c(O)n(Cc2ccccc2)c(=O)[nH]c1=O	–	–	–	–	–	–
O=C(Cn1c(=O)n(Cc2ccccc2)c(=O)c2sc3ccccc3c21)NCc1ccccc1Cl	·	–	?	·	·	·
CN1CCN(c2ccc(S(C)(=O)=O)cc2[N+](=O)[O-])CC1	–	–	–	–	–	–
C1=NCCCN2CCCCC12 (configuration not stated)	·	–	–	–	·	·
COc1ccc(C)cc1NC(=O)CN1CCN(CC(=O)Nc2ccccc2F)CC1	–	23.1µM	14.6µM	–	–	–
CCCCCn1c(=O)c(C(=O)Nc2cnccn2)c(O)c2ccccc21	–	4.1µM	2.9µM	–	16µM	–
CCN(Cc1ccc(Cl)nc1)/C(=C/[N+](=O)[O-])NC	–	–	–	·	–	·
COc1cc2c(cc1OC)C1C(=O)c3c(cc4c(c3O)C=CC(C)(C)O4)OC1CO2 (configuration not stated)	·	1.3µM	0.73µM	·	·	·
Cc1ccc(S(=O)(=O)N2CCCCC2)cc1NC(=O)Nc1ccc(Cl)cc1Cl	–	2.6µM	?	–	–	–
CCN(CC)Cc1nccn1-c1ccc([N+](=O)[O-])cc1C(=O)c1ccccc1Cl	·	–	6µM	·	·	·
C=C(c1ccccc1)P(=O)(O)O	–	–	–	–	–	?
CC(=O)OC1CCC2(C)C3CCC4(C)C(OC(C)=O)CCC4C3C(C)C2(O)C1 (configuration not stated)	–	?	15µM	–	–	·
NS(=O)(=O)c1ccc(N=Cc2c(O)n(C3CCCCC3)c(=O)n(C3CCCCC3)c2=O)cc1	–	15µM	16µM	-100	–	–
CN1C2CCC1CC(OC(c1ccccc1)c1ccccc1N)C2 (configuration not stated)	–	?	?	–	–	·
CCOC(=O)c1c(C)n(Cc2ccco2)c2c1cc(O)c1ccccc12	–	?	?	–	–	?
C=C(CC1CC(O)[C@]2(C)OC3CC4OC5C[C@]6(C)O[C@]7(C)CCC8OC9C[C@]%10(C)OC%11C(C)=CC(=O)OC%11CC%10OC9C[C@@H](C)C8OC7CC6O[C@]5(C)C/C=C\C4OC3CC2O1)C(=O)O (some centres not stated)	–	?	?	–	?	?
Cc1cc(O)c2c(c1)C(=O)c1cc(O)cc(O)c1C2=O	–	18µM	21µM	–	–	·
CC(C)N(CC[C@@](C(N)=O)(c1ccccc1)c1ccccn1)C(C)C	–	·	·	·	–	·
CCN(CC)N=O	–	–	–	-96.7	–	–
O=C(Oc1c(Br)cc(Br)c2cccnc12)N1CCCCC1	–	23µM	?	–	?	–
SMILES	SW480 rerep	TDP1 cell CPT	DT40 TDP1 no CPT	IL1B secr inh	MCF10A rereplic	BCR signal inh
Cc1ccc(-c2cn3c(=S)[nH]nc3s2)cc1	–	–	?	–	–	–
CO[C@H](C(=O)[C@@H](O)[C@@H](C)O)C1Cc2cc3cc(O[C@H]4C[C@@H](O[C@H]5C[C@@H](O)[C@H](O)[C@@H](C)O5)[C@@H](O)[C@@H](C)O4)c(C)c(O)c3c(O)c2C(=O)[C@H]1O[C@H]1C[C@@H](O[C@H]2C[C@@H](O[C@H]3C[C@](C)(O)[C@H](O)[C@@H](C)O3)[C@H](O)[C@@H](C)O2)[C@H](O)[C@@H](C)O1 (some centres not stated)	?	0.075µM	0.084µM	·	–	·
CC(C)(C)OC(=O)c1ncn2c1[C@@H]1CCCN1C(=O)c1c(Br)cccc1-2	–	–	?	·	–	·
Nc1ccc(Cl)cc1C(=O)c1ccccc1Cl	–	–	?	–	?	?
CCc1ccc(N2C(=O)NC(=O)C(CCc3ccncc3)(CCc3ccncc3)C2=O)cc1	–	–	–	–	–	–
Nc1nonc1-n1nnc(C(=O)N/N=C/C=C/c2ccccc2)c1CSC1=NCCS1	?	?	?	-90	?	?
O=C1CC(c2ccco2)Cc2nc(Nc3nc(-c4ccccc4)c4ccccc4n3)ncc21 (configuration not stated)	–	?	?	–	?	?
CCCCC/C=C\C/C=C\C/C=C\C/C=C\CCCC(=O)NCC(=O)O	–[4.21 µM]	–[4.12 µM]	–[4.12 µM]	·	–[4.21 µM]	·
O=C(COc1ccc(Br)cc1)Nc1ccc(Cl)cc1C(=O)c1ccccc1	·	–	–	·	·	·
CCCOC(=O)c1ccc(-[n+]2c(-c3ccccc3)cc(-c3ccccc3)cc2-c2ccccc2)cc1	–	1.16µM	1.16µM	-85.5	?	?
Oc1c(Br)c(Br)c(Br)c(Br)c1Br	–	?	?	–	?	?
CCCCCCCn1c(=O)c(C(=O)Nc2cnccn2)c(O)c2ccccc21	?	0.82µM	0.58µM	·	3.7µM	–
